From PubChem BioAssay
This is one part of a sample in which hits are shown more often than they occur.
Dicer processing: inhibitors of human Dicer processing of pre-microRNA. Q9UPY3. cat-ELCCA pre-miR-21 Dicer processing, chemiluminescence; active compounds read high. z-score at 25 µM. 47,000 tested, 6% active. AID 1347074; in the data active means z-score above about 3, passing the limit was not always enough;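 further: plate controls were vehicle for no effect and no enzyme for full effect; higher signal means more uncleaved substrate so more Dicer inhibition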
Target sequence (Q9UPY3 whole entry, looked up): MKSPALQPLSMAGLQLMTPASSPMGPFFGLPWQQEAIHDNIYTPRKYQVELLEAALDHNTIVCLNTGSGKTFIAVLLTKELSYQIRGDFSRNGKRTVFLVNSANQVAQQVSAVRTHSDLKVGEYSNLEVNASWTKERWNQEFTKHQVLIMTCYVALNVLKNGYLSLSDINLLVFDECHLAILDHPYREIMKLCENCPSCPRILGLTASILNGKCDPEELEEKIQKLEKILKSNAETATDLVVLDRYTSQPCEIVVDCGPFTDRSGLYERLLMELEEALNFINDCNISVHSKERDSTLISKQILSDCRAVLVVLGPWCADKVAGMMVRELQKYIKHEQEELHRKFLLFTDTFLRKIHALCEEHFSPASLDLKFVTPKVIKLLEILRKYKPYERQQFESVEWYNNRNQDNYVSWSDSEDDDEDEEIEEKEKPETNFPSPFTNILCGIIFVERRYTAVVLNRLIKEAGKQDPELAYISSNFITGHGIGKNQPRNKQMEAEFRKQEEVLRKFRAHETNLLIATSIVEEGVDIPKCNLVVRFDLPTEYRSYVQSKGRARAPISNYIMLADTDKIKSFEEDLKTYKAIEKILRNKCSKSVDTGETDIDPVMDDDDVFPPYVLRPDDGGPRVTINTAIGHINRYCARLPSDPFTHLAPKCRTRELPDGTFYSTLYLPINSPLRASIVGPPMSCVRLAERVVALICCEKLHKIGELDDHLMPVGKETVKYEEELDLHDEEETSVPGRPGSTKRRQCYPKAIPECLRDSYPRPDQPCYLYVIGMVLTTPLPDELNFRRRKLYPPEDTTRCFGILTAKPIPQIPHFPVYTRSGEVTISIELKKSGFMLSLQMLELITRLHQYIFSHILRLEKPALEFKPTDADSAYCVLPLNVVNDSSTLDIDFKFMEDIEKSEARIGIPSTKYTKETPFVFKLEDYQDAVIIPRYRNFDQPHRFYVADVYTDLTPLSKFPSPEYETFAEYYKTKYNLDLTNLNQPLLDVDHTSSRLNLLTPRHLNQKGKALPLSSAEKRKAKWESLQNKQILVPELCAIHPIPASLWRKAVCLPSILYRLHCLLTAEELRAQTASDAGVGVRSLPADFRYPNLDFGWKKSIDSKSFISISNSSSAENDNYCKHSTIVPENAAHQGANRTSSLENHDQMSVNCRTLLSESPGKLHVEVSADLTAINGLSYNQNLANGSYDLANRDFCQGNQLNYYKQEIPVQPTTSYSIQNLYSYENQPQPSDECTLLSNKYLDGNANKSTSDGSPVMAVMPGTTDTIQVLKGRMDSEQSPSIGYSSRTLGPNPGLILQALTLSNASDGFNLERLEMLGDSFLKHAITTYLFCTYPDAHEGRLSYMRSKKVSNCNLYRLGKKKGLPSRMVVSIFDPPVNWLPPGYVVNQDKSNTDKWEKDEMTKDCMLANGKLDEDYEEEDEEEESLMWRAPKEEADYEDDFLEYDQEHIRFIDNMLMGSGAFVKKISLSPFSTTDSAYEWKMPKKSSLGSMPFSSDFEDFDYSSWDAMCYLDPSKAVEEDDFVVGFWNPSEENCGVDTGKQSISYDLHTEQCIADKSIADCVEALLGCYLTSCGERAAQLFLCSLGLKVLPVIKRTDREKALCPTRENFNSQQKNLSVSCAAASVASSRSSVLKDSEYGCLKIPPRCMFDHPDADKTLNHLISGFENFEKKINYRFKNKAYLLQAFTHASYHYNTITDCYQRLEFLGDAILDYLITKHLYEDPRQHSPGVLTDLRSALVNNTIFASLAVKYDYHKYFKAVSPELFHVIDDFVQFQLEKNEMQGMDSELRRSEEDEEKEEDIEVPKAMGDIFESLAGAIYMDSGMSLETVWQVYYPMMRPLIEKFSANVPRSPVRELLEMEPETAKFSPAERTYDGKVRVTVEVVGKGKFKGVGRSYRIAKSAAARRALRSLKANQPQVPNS
The depositor's hits bear a star.

SMILES | Dicer processing
COc1ccc(CN2CCN(Cc3ccc4c(c3)OCO4)CC2)cc1OC | 0.38
Cc1sc(N)nc1-c1ccc(CC(C)C)cc1 | -1.68
COC(=O)c1sc(-c2ccc(Cl)cc2)cc1NC(=O)Nc1cccs1 | 3.42*
COc1ccc(OC)c(-n2c(-c3ccc(Cl)cc3)cn3c4c(=O)n(C)c(=O)n(C)c4nc23)c1 | 2.51
CC(=O)ON(CC(=O)Nc1ccccc1C(=O)c1ccccc1)C(C)=O | 0.22
Clc1ccc(N=Cc2c(-c3ccccc3)nc3n2CCS3)cc1 | 3.87*
CN1CCN(C2=Nc3cc(Cl)ccc3Nc3ccccc32)CC1 | 19.9
CC(=O)N1CC(=O)N/C(=C\c2cccnc2)C1=O | 0.93
Nc1ccc(CCc2nc3ccccc3[nH]2)cc1 | 6.49*
CCOc1ccc(/C(O)=C2/C(=O)C(=O)N(CCCOC)C23C(=O)N(CC)c2ccccc23)cc1 (stereo not drawn) | -7.44
NS(=O)(=O)c1ccc(Nc2nc(-c3cccnc3)cs2)cc1 | 1.37
Cc1nnc(SCc2ccccc2Cl)[nH]c1=O | 3.05*
Cc1ccc2oc(=O)n(Cc3ccccc3OC(C)C)c2c1 | 5.1*
CC(=O)NCc1c(N(C)C)cccc1N(C)C | 2.53
O=C(NC(Sc1ncccn1)C(=O)c1ccccc1)c1ccccc1 (stereo not drawn) | -0.62
CC(C)(C)OC(=O)NCCNC(=O)/C=C/C(=O)O | -1.12
Cn1c(=O)n(CCOc2ccccc2)c2ccccc21 | -0.08
CCOC(=O)c1sc(Nc2nc(C)c(CC)c(OC)n2)nc1C | 0.87
CNC(=S)N/N=C/c1ccc(OC)c(Br)c1 | 1.22
CN(C)/C=C/C(=O)c1ccc(C#N)cc1 | 0.35
COC(=O)Cc1nc(NS(=O)(=O)c2cccc(C)c2)sc1C | 0.68
O=c1[nH]cnc2c1oc1nc(-c3ccc(Cl)cc3)cc(-c3ccco3)c12 | 6.51*
O=[N+]([O-])c1ccc(/C=N/Nc2nc3c(Cl)cc(Cl)cc3s2)s1 | 1.28
COC(=O)C1=C(C)N=c2s/c(=C/c3ccc4c(c3)OCO4)c(=O)n2C1c1ccccc1 (stereo not drawn) | 0.78
CCCC1C2C(=O)N(c3ccccc3)C(=O)C2ON1c1ccc(Cl)c(Cl)c1 (stereo not drawn) | 7.22*
SMILES | Dicer processing
COc1ccc(-c2cc(-c3ccccc3O)[nH]n2)cc1OC | 4.97*
CSc1n[nH]c(-c2ccc(C(F)(F)F)cc2)n1 | 3.09
O=C(Oc1ccc(OC(=O)c2ccncc2)cc1)c1ccncc1 | 0.9
CCN(CC)c1ncnc2c1[nH]c1ccccc12 | 1.85
O=c1c2cnn(-c3ccccc3)c2ncn1/N=C/c1ccc(OCc2ccccc2)cc1 | -0.77
Cn1nc(-c2ccc(S(=O)(=O)N=S(C)(=O)c3ccc(Cl)cc3)s2)cc1C(F)(F)F (stereo not drawn) | -0.51
O=C(c1ccc(N2CCOCC2)nc1)N1CCOCC1 | 0.43
CC(C)OCCCNc1ncnc2ccccc12 | 0.03
O=[N+]([O-])c1cnc2n1CC(CSc1nc(-c3ccccc3)cc(C(F)(F)F)n1)O2 (stereo not drawn) | 1.45
CCc1ccc(C(=O)CSc2nc3nc(C)cc(C)c3c(=O)[nH]2)cc1 | 0.63
Cn1c(-c2ccc(F)cc2)cn2cc(-c3ccc(Br)cc3)nc12 | 0.28
O=S(=O)(c1ccc2ccccc2c1)N1CCN(Cc2ccc3c(c2)OCO3)CC1 | 6.61*
CSC1=N/C(=C\c2ccc(Cl)cc2)C(=O)N1N(C)C | -0.39
Cn1c(=O)c2c(nc(N/N=C/c3ccc(O)cc3)n2Cc2c(Cl)cccc2Cl)n(C)c1=O | 4.75
CC(C)C[C@H](NC(=O)COc1ccc(Cl)cc1Cl)C(=O)O | 2.67
COc1cccc(/C=C/c2nc(O)c([N+](=O)[O-])c(=O)[nH]2)c1 | -0.93
CCOc1cc(C2C(C(=O)OC(C)C)=C(C)NC3=C2C(=O)CCC3)cc(Br)c1O (stereo not drawn) | 1.14
CC1(C)CC(=O)c2cnc(N3CCN(Cc4ccc5c(c4)OCO5)CC3)nc2C1 | 1.08
COc1ccc(C(=O)OCC(=O)c2ccc(Br)cc2)cc1OC | 0.14
Nc1nonc1-c1nc2ccccc2n1CC(=O)N1CCN(c2ccc(F)cc2)CC1 | 3.44*
CCCCCCSc1nnc(-c2ccccc2N)c(=O)[nH]1 | 0.24
CCCC(=O)n1c(=O)oc2cc(Br)ccc21 | 3.95*
O=c1c2ccccc2cnn1-c1ccc2ccccc2c1 | -1.25
COc1cc(C2Nc3cccc4cccc(c34)N2)ccc1OCc1ccccc1 | 2.91
O=C(CSc1nc(-c2cccs2)cc(C(F)(F)F)n1)NCc1cccs1 | 0.11
O=C(Nc1nc2ccsc2c(=O)s1)c1ccco1 | 0.51
Cc1cc(=O)[nH]c(SCc2c(F)cccc2Cl)n1 | 1.24
O=C(Nc1ccc(Br)c(Cl)c1)Nc1csc(Cc2c(Cl)cccc2Cl)n1 | -0.18
Cc1ccc(S(=O)(=O)Nc2cccc3ccccc23)cc1 | 2.92
